Each structure is given as a SMILES string. Activity calls are given as the source filed them. How the calls were made is not given here.

In this test the test system is BCL3. The test can be described thus: STAT3 activation with BCL3 mRNA and toxicity – cell-based, STAT1 reporter, BCL3 qPCR, cytotoxicity, late-stage follow-up (AID 2049). Particulars: human cell reporter; BCL3 mRNA qPCR, at 10 µM, stronger effect = higher value.
Consider `CCCc1cc(C(=O)Nc2cc(OC)c(Cl)cc2OC)no1`, for which the outcome was active and the fold change came to 1.3.

Turning to `COc1cc(NC(=O)c2cc(C(C)C)on2)c(OC)cc1Cl`, the outcome is “inactive; active” and the fold change turned out to be 0.42.

For the molecule `COc1cc(NC(=O)c2cc(C3CC3)on2)c(OC)cc1Cl`, the fold change was 2.07 and the outcome is “active; probe”.

Source of the values: PubChem BioAssay AID2049 (The Scripps Research Institute Molecular Screening Center, 2009).
